SMILES strings stand for the structures. Records with an inconclusive call do not appear. A call without a number means that no potency is given here. The source made the active and inactive calls. Calls come from the whole dose curve; as a rule, active = well fitted cell-killing curve with a large enough effect; inconclusive = small, poorly fitted or top-dose-only effect, or effect the other way; inactive = flat fitted curve, though single readings scatter.
Potency is the fitted concentration of half-maximal effect.

The assay has as its system CAOV3. The assay is described as follows: Primary qHTS to identify gynecologic anti-cancer compounds using libraries of approved drugs and bioactive compounds (AID 1345084). Note: nearly all actives have a fitted effect of over 55% in size. Particulars: Gynecologic cancer cell panel viability, ATPlite luminescence, 48 h; series mostly up to 57.5 µM. Summed up:
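Luminescence from the ATPlite ATP-monitoring reagent indicates viable cell number; lower signal means cytotoxicity. Cells received compound 16 h after seeding and were exposed for 48 h across five concentrations.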
Background: qHTS replaces the single test concentration by a dilution series.
`CCCN(CCC)S(=O)(=O)c1ccc(C(=O)O)cc1`: the Potency entry was “inactive”.

Take `CC(C)Cc1ccc(CC(=O)O)cc1`: the Potency entry was “inactive”. As for `c1ccc(CC2=NCCN2)cc1`, the Potency entry is “inactive”.

Regarding `CC(C)[N+](C)(C)CC(O)COc1cccc2ccccc12` (configuration not stated), the Potency result was “inactive”.

For `Cc1cc(C)cc(OCC2CNC(=O)O2)c1` (configuration not stated), the Potency entry is “inactive”. As for `C[C@H]1O[C@@H](O[C@H]2CC[C@@]3(C)[C@H](CC[C@@H]4[C@@H]3C[C@@H](O)[C@]3(C)[C@@H](C5=CC(=O)OC5)CC[C@]43O)C2)C[C@H](O)[C@@H]1O[C@H]1C[C@H](O)[C@H](O[C@H]2C[C@H](O)[C@H](O[C@@H]3O[C@H](CO)[C@@H](O)[C@H](O)[C@H]3O)[C@@H](C)O2)[C@@H](C)O1`, the Potency is 0.501 µM (active).

On to `O=[N+]([O-])c1ccc(/C=N\O)o1`, for which the Potency result was “inactive”. Take `CC(=O)OCC1=C(C(=O)O)N2C(=O)[C@@H](NC(=O)CSc3ccncc3)[C@H]2SC1`: the Potency entry was “inactive”. On to `CC(=O)NCCCCCC(=O)O`, for which the Potency entry was “inactive”.

On to `CC(=O)Nc1ccc(OCC(O)CNC(C)C)cc1` (configuration not stated), for which the Potency result is “inactive”. With `CC[C@H](c1ccc(O)cc1)[C@@H](CC)c1ccc(O)cc1`, the Potency entry is “inactive”. Consider `C/C=C/C=N/NC(=O)c1ccncc1`, for which the Potency result was “inactive”. With `NCCNc1cccc2ccccc12`, the Potency result is “inactive”.

As to `C[N+]12CCC(CC1)C(OC(=O)C(O)(c1ccccc1)c1ccccc1)C2` (configuration not stated), the Potency result was “inactive”. Next, `CC1(COc2ccc(CC3SC(=O)NC3=O)cc2)CCCCC1` (configuration not stated): “inactive”; `O=C(Oc1cccc2cccnc12)c1ccccc1`: “inactive”. In the case of `CCN1CCN(C(=O)N[C@@H](C(=O)N[C@@H]2C(=O)N3C(C(=O)O)=C(CSc4nnnn4C)CS[C@H]23)c2ccc(O)cc2)C(=O)C1=O` it was “inactive”.

The record behind these values is PubChem BioAssay (NCATS).
